Compounds with a hit are over-represented: about 7.3% of the library has one in this group of screens.
HCMV antiviral: blocks human cytomegalovirus replication; AID 1259415; activity change, negative = inhibition, % at 57.5 µM; HFF cells, HCMV-luciferase reporter, 72 h; stronger effect = lower value; 410,000 tested, 4.5% active; in the data active = activity change below about -60%; inconclusive = no clear call, values can overlap the other calls; inactive = above about -39%
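After 16 h attachment at 37C, HFF cells received test compound and HCMV-luciferase (1 PFU/cell); reporter luminescence read 72 h later, data normalized against buffer-only and known inhibitor Salinomycin.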
AmpC inh no detg: blocks E. coli AmpC beta-lactamase in detergent-free assay; AID 485341; AmpC nitrocefin hydrolysis, absorbance 480 nm, 0.0001% Triton; 330,000 tested, 0.52% active; P00811; Potency, µM (doses to about 57.1 µM), for the others: at the highest dose activity change, negative = inhibition, most hits filed as inhibitors;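 note: potency is the fitted concentration of half-maximal effect; plate controls were no compound for no effect and no enzyme for full effect; nearly all actives have a fitted effect of over 20% in size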
Target sequence (P00811 whole entry, looked up): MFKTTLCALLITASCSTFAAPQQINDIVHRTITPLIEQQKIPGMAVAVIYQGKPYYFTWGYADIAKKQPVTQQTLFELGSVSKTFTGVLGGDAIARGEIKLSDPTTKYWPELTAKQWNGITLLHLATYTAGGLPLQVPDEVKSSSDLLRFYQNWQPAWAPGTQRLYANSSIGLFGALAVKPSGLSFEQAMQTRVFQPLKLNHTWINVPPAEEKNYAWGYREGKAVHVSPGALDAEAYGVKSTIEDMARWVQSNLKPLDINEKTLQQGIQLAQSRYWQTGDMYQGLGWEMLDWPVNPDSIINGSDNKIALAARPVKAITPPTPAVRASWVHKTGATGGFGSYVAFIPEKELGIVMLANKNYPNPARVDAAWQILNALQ
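AmpC (5.3 nM in the dispensed reagent) in 20 mM phosphate pH 7.0 with 0.01% (detergent screen) or 0.0001% Triton X-100 was preincubated with compounds for 15 min at room temperature. Nitrocefin was then added from an 800 uM solution, and hydrolysis was followed at 480 nm.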
HCV inh: inhibitors of hepatitis C virus infection; 340,000 tested, 3.4% active; Potency, µM (highest dose often 41.8 µM), for the others: top-dose activity change, negative = inhibition, hits mostly inhibitors; Huh7.5.1 HCVcc-Cre infection, luciferase reporter, 44 h; note: potency is the fitted concentration of half-maximal effect
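Cells (1,000/well) were plated 4 h before compound, then infected with HCVcc-Cre virus (~0.5 moi). After 44 h further culture, infection was read as luciferase luminescence following a 15 min substrate incubation at room temperature.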
AmpC inh detg: blocks E. coli AmpC beta-lactamase in detergent assay. P00811. 370,000 tested, 0.041% active. Potency, µM (top dose mostly 114 µM), for the others: at the top dose activity change, negative = inhibition, hits mostly inhibitors. AmpC hydrolysis of nitrocefin, absorbance 480 nm, 0.01% Triton. AID 485294;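 note: potency is the fitted concentration of half-maximal effect; 0% = no-compound wells and -100% = no-enzyme wells; nearly all actives have a fitted effect of over 25% in size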
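AmpC (5.3 nM in the dispensed reagent) in 20 mM phosphate pH 7.0 with 0.01% (detergent screen) or 0.0001% Triton X-100 was preincubated with compounds for 15 min at room temperature. Nitrocefin was then added from an 800 uM solution, and hydrolysis was followed at 480 nm.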
FMDV inh: antivirals against foot and mouth disease virus; 410,000 tested, 1.2% active; AID 1159524; FMDV antiviral cell-based qHTS; Potency, µM (highest dose often 57.9 µM), for inactives: at the highest dose activity change, negative = inhibition, hits mostly inhibitors; calls by dose curve; tested in HEK293T cells; note: read-out not given here; potency is the fitted concentration of half-maximal effect; nearly all actives have a fitted effect of over 45% in size
* = called active by the depositor; ? = inconclusive; . = not tested or not shown. Unless noted, calls come from the whole dose curve; as a rule, active = well fitted curve in the direction sought with a large enough effect; inconclusive = small, poorly fitted or top-dose-only effect, or another doubt; inactive = no such curve, though single readings can be large; an effect the other way counts as inactive or inconclusive. Unless noted, % is set by controls: 0 for no effect and ±100 for the full control effect.

SMILES	HCMV antiviral	AmpC inh no detg	HCV inh	AmpC inh detg	FMDV inh
Cc1cc(C)c2cc(CN(CCCN(C)C)C(=S)NCc3ccccc3)c(=O)[nH]c2c1	-17.4	33.5%	10µM*	4.9%	7.8%
Cc1nc2ccccc2c2oc(C(=O)Nc3ccc4c(c3)OCCO4)cc12	-30.7	83.0%	12.6µM*	-8.9%	-27.6%
COc1ccc(NS(=O)(=O)c2cc(NC(=O)c3ccc(Cl)cc3)ccc2N2CCOCC2)cc1	?	0.2%	7.94µM*	.	66.6%
Cc1ccc(Cl)cc1N1CCN(C(=O)c2c(C)oc3ncnc(N4CCCCC4)c23)CC1	-5.6	.	.	23.5%	0.0%
O=C(Nc1cccnc1)C1Cc2c(-c3ccccc3Oc3ccccc3)ccnc2O1 (stereo unspecified)	-35.3	.	.	.	?
N#Cc1ccc(-c2cccs2)nc1SCC(=O)Nc1cccc(C(F)(F)F)c1	-30.9	.	.	1.0%	4.1%
COc1ccc(NC(=O)NC2CCCCCCC2)cc1OC	85.4	-20.5%	6.2%	?	38.8%
CC(Oc1ccc(C(C)(C)C)cc1)C(=O)NC1CC(C)(C)NC(C)(C)C1 (stereo unspecified)	?	19.1%	-6.2%	-2.6%	-25.1%
CC1CC(C)CN(S(=O)(=O)CC23CCC(CC2=O)C3(C)C)C1 (stereo unspecified)	-19.0	20.4%	-3.2%	-6.9%	14.7%
CCC(CC)C(Nc1ccccc1C(C)=O)C(=O)NC1CCCCC1 (stereo unspecified)	-34.4	.	.	.	.
Cc1ccc(S(=O)(=O)Nc2cccnc2)cc1	2.7	-0.8%	-0.8%	2.6%	12.1%
COc1cc(C2C3=C(COC3=O)Oc3cc4c(cc32)OCO4)cc(OC)c1OC(C)=O (stereo unspecified)	-69.1*	.	3.7%	.	6.7%
Cc1cccc2nc(-c3ccccc3)c(-c3ccc(CN4CCC(n5cc(-c6ccccc6)[nH]c5=O)CC4)cc3)nc12	-13.0	.	.	.	.
c1ccc2c(c1)-c1cccc3cccc-2c13	-28.5	-10.6%	?	-3.0%	-3.0%
CCn1cc(SCC(=O)NCc2ccc3c(c2)OCO3)c2ccccc21	26.5	-12.7%	10µM*	-8.0%	5.1%
COc1ccc(Cl)cc1C(=O)OCC(=O)Nc1cccnc1Cl	-21.0	-1.8%	13.3%	7.7%	-10.3%
CC1CCCC(C)N1C(=O)c1ccc(S(=O)(=O)NCc2ccco2)cc1 (stereo unspecified)	-76.1*	17.4%	10.8%	-6.2%	-12.1%
COc1ccc(-c2nc(C3CCCCC3)c3cc(OC)ccc3n2)cc1	-22.7	-8.9%	-1.0%	?	-19.4%
COC(=O)Cc1c([C@H](C)[C@@H](OC)c2ccccc2Br)nnn1Cc1ccccc1	15.9	.	.	.	.
Cc1ccc(CSc2nc3ccncc3[nH]2)cc1	97.5	-25.9%	-6.8%	-5.9%	10µM*
c1ccc(-c2cnc(CSc3ncnc4sccc34)o2)cc1	3.4	-12.7%	11.2µM*	-1.3%	-5.5%
Cc1cc(NC(=O)CSc2nccn2-c2cccc(C)c2C)no1	-8.1	-38.3%	11.2µM*	?	0.0%
COc1cc2c3nnc(-c4ccc(F)cc4)c-3cn(Cc3ccccc3F)c2cc1OC	-89.4*	41.1%	?	-7.9%	?
O=C(c1ccco1)c1cn(CC(=O)N2CCCc3ccccc32)c2ccccc12	33.3	?	11.2µM*	-14.0%	?
CC(C)Oc1ccc(C(=O)Nc2c(C(=O)Nc3cccc(F)c3)oc3ccccc23)cc1	-12.9	.	.	-4.4%	31.9%
CC1CCN(S(=O)(=O)c2ccc3c(c2)N(CC(=O)NC(C)c2ccccc2)C(=O)CS3)CC1 (stereo unspecified)	-1.5	.	.	-9.1%	-4.8%
